Test results as given in the OligoGym collection.

Each sequence was assayed against ULK1 (assay: pooled miR-30 sensor sort-seq; sequence = guide strand). Settings: shRNA.
Note: reference of the scale not given here.

Sequence | sensor-assay potency score (higher = more potent)
ATCAAGAGAACATTCAACCAGG | -0.0767
TTGTACAGCTCATTCAGCCTGC | 0.11
ATGTGTATGTACAAACACCAGG | -1.55
TTCTTCTTGTTAATGCACTTGA | 0.0356
TTGAACAAAGAACTGCCTCTGC | 1.01
TTGTTCTTCTCGTAGAACAGGC | -0.479
TTTTTGTCTGTTATGTGGCGTG | -0.361
TTCAGGTACAGCACCAGCTGTT | -0.477
TTGCTCTGGAGGTACCGCGCGA | -0.555
TTGCGGGAGAACTCGAACTTGC | -0.945
TTGCAAAGAAAAACACACGTGT | 0.333
TTCTTCTCGTAGAACAGGCGCA | -0.466

The sequences below were run against UMOD in the same assay as above. Settings: shRNA.

Sequence | sensor-assay potency score (higher = more potent)
TAGTTGAGTCTCTAGTGTGTGG | -0.521
TTGTAGACGTAGTAGCCGCCGG | -1.04
TTGAAGTCCTGTTTGCACTGGC | 0.829
ATCAGTGATGTTGAAGTCCTGT | 0.164
TATACTGCACTCCTCACACGTC | -0.701
TTGCACTTTTCATTCATGGTGT | 0.244
TAGAGCACTGACCATTGGCTGT | -0.936
TTTCATTCCTCGTCAACACTGT | 0.582
TTCCTCGTCAACACTGTCCCAC | 0.0538
TAGACTAGGTCATAGTTTCCAG | -0.219
TCGATTTGCAGTCCTCGTCTAT | -0.657
TTGCAGTCCTCGTCTATACTGC | -0.687

Each sequence was assayed against UNC5A in the same assay as above. Settings: shRNA.

Sequence | sensor-assay potency score (higher = more potent)
TTGAGGATCATGGCTGTGGGGC | -1.23
TTAAGGGACAGCTTCGGCCGGG | -0.139
TAGGCCTTCTGACTCTTGGTGG | -0.43
TTACTCTTCCACAGGGAGCTGG | -0.541
TAGATCTCATAGATCTTCCCTC | -0.268
TTGGTGAGCTGGAACTTGGGGC | -0.337
TAGACGATGACAGCAGCGGAGG | -1.55
TTGAAGTTGATGCTGAAGCTCT | -0.155
TTGCACTTGAAGAAGATCTGCG | 0.732
TCTCATAGATCTTCCCTCGGGG | -0.279
TTGATGCTGAAGCTCTGCCCGT | -1.2
TTGAAGAAGATCTGCGTGGCGG | -0.341
